From PubChem BioAssay (NCATS)
Values joined by “and” are separate entries in the source; they are usually repeats but may differ in a detail not shown here. Identical values can stand only once. Results filed as inconclusive are left out. Active and inactive are the calls of the source. Calls follow the shape of the dose curve; as a rule, active = well fitted curve in the direction sought with a large enough effect; inconclusive = small, poorly fitted or top-dose-only effect, or another doubt; inactive = no such curve, though single readings can be large; an effect the other way counts as inactive or inconclusive. Square brackets hold non-standard residues; d marks the D form. Peptide text beside a SMILES is read from it. Ala(indol-2-yl) = N[C@@H](Cc1cc2ccccc2[nH]1)C(=O)O; Aib = CC(C)(N)C(=O)O

Key:
[1] = molecular target: Cellular tumor antigen p53 (Homo sapiens) (UniProt P04637); assay: Primary qHTS for small molecule compounds that upregulate eGFP-tagged delta133p53alpha (in N-terminal) cells. (AID 2060322); conditions: NCI-H358 eGFP-delta133p53alpha fluorescence, 24 h; activation: hits give high values; also: nearly all actives have a fitted effect of over 75% in size; also: potency is read from the fitted curve at half-maximal effect;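 as to activation: cells pre-induced with doxycycline then dosed without doxycycline; series mostly up to about 56 µM; 0% = DMSO vehicle and 100% = reference activator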
Summary of the method: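 NCI-H358 cells pre-induced 24 h with 10 ng/ml doxycycline for eGFP-delta133p53alpha, plated dox-free and exposed 24 h at 37C to titrated compounds. Fixed, Hoechst-stained; gated GFP peak intensity by laser scanning cytometry, normalized to DMSO (0%) and 57.5 uM 5-azacytidine (100%).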

[2] = molecular target: Aldehyde dehydrogenase, mitochondrial (Homo sapiens) (UniProt P05091); assay: qHTS for Inhibitors of the Aldehyde Dehydrogenase Family (ALDH2) Primary screen (AID 2061308);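 also: plate controls were vehicle for no effect and reference inhibitor for full effect; nearly all actives have a fitted effect of over 55% in size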
[3] = molecular target: Retinaldehyde dehydrogenase 3 (Homo sapiens) (UniProt P47895); assay: qHTS for Inhibitors of the Aldehyde Dehydrogenase Family (ALDH1A3) Primary screen (AID 2061315); also: potency is read from the fitted curve at half-maximal effect;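 as to activity change, negative = inhibition: plate controls were DMSO vehicle for no effect and reference inhibitor for full effect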
[4] = BET inhibitor-based combinations targeting novel dependencies in MECOM-rearranged (r) AML: SET-2 cell line (AID 2202231); conditions: SET-2 AML cells viability, CellTiter-Glo luminescence, 48 h; viability: hits give low values, concentration not given here; also: nearly all actives have a fitted effect of over 35% in size; also: potency is read from the fitted curve at half-maximal effect;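 as to viability: plate controls were DMSO treated cells for no effect and wells without cells for full effect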
Summary of the method: (§1)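 500 cells/well; 11-pt dose curve; 48 h, standard incubator; CellTiter-Glo luminescence after 15 min RT; DMSO/empty-well normalization; AUC plus Z-AUC (mean-centered within each line).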

[5] = BET inhibitor-based combinations targeting novel dependencies in MECOM-rearranged (r) AML: OCI-AML3 cell line (AID 2202232); conditions: Potency: OCI-AML3 viability; also: nearly all actives have a fitted effect of over 35% in size; also: potency is read from the fitted curve at half-maximal effect
Summary of the method: as §1

[6] = BET inhibitor-based combinations targeting novel dependencies in MECOM-rearranged (r) AML: MV-4-11 cell line (AID 2202233); also: nearly all actives have a fitted effect of over 45% in size; also: potency is read from the fitted curve at half-maximal effect
Summary of the method: (§2)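 Cells were plated at 500 per well and exposed to each drug across an 11-point dose range for 48 hr at standard incubator conditions. Viability was read by CellTiter-Glo luminescence, and activity was expressed as AUC and per-cell-line Z-transformed AUC.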

[7] = BET inhibitor-based combinations targeting novel dependencies in MECOM-rearranged (r) AML: HNT-34 cell line (AID 2202234); also: nearly all actives have a fitted effect of over 35% in size; also: potency is read from the fitted curve at half-maximal effect
Summary of the method: as §2

[8] = BET inhibitor-based combinations targeting novel dependencies in MECOM-rearranged (r) AML: UCSD-AML1 cell line (AID 2202235); also: nearly all actives have a fitted effect of over 40% in size; also: potency is read from the fitted curve at half-maximal effect
Summary of the method: as §2

[9] = BET inhibitor-based combinations targeting novel dependencies in MECOM-rearranged (r) AML: AML-194 cell line (AID 2202237; also: nearly all actives have a fitted effect of over 40% in size; also: potency is read from the fitted curve at half-maximal effect)
Summary of the method: as §1

[10] = molecular target: Retinaldehyde dehydrogenase 3 (Homo sapiens) (UniProt P47895); assay: qHTS for Inhibitors of the Aldehyde Dehydrogenase Family (ALDH1A3) Validation screen (AID 2061312); also: nearly all actives have a fitted effect of over 45% in size; also: potency is read from the fitted curve at half-maximal effect; as to activity change, negative = inhibition: % is scaled to controls: 0 for no effect and ±100 for the full control effect
[11] = BET inhibitor-based combinations targeting novel dependencies in MECOM-rearranged (r) AML: AML-191 cell line (AID 2202236; also: nearly all actives have a fitted effect of over 35% in size; also: potency is read from the fitted curve at half-maximal effect)
Summary of the method: as §1

[12] = molecular target: Retinaldehyde dehydrogenase 3 (Homo sapiens) (UniProt P47895); assay: qHTS for Inhibitors of the Aldehyde Dehydrogenase Family (ALDH1A3) Confirmatory screens (AID 2061311); also: % is scaled to controls: 0 for no effect and ±100 for the full control effect; nearly all actives have a fitted effect of over 60% in size
[13] = molecular target: Aldehyde dehydrogenase 1A1 (Homo sapiens) (UniProt P00352); assay: qHTS for Inhibitors of the Aldehyde Dehydrogenase Family (ALDH1A1) Confirmatory screens (AID 2061316); also: nearly all actives have a fitted effect of over 65% in size; also: potency is read from the fitted curve at half-maximal effect

Sequence of Cellular tumor antigen p53 (Homo sapiens) (P04637 whole entry, looked up): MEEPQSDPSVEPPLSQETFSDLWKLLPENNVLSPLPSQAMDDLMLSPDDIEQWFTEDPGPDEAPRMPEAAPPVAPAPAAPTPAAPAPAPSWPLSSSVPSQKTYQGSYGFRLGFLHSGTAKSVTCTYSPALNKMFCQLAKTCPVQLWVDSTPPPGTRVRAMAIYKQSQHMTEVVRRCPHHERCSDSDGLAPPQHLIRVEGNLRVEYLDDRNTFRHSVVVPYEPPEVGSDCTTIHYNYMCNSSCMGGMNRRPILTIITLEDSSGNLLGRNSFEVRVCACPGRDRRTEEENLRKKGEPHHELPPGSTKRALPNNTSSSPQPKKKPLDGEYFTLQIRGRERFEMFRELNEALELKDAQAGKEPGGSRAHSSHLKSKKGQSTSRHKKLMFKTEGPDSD

O=C(NCC1CCOCC1)c1cnc(Nc2ccc(Cl)cc2Cl)nc1C(F)(F)F
inactive: activation [1] -5.35% and 9.55% | Potency [2] | Potency [3] | viability [4] 97.9% | Potency [5] | Potency [7] | Potency [8]
active: Potency [6] 14800 nM

c1cncc(OC[C@@H]2CCN2)c1
inactive: activation [1] -4.3% | Potency [3]

CN[C@@H]1C[C@H]2O[C@@](C)([C@@H]1OC)n1c3ccccc3c3c4c(c5c6ccccc6n2c5c31)C(=O)NC4
inactive: Potency [2] | Potency [3]
active: Potency [1] 426 nM | Potency [5] 83.3 nM | Potency [8] 66.1 nM | Potency [9] 33.2 nM

COc1ccc(N(C(=O)Oc2c(C)cccc2C)c2ccnc(Nc3ccc(N4CCN(C)CC4)cc3)n2)c(OC)c1
inactive: activation [1] -14.2% | Potency [2] | Potency [3] | Potency [8] | Potency [9]
active: Potency [5] 5900 nM

C[N+](C)(C)CC#CCN1CCCC1=O
inactive: activation [1] -31.7% | Potency [10]

O=C(C[C@@H]1NCCC[C@H]1O)Cn1cnc2ccccc2c1=O
active: Potency [1] 239 nM
inactive: Potency [3]

CC(C)[C@]12O[C@H]1[C@@H]1O[C@]13[C@]1(O[C@H]1C[C@H]1C4=C(CC[C@@]13C)C(=O)OC4)[C@@H]2O
inactive: Potency [2] | Potency [3]
active: Potency [1] 269 nM | Potency [4] 59 nM | Potency [5] 29.5 nM | Potency [6] 37.2 nM | Potency [11] 37.2 nM | Potency [9] 46.8 nM

FC(F)(F)c1ccc(N2CCNCC2)nc1Cl
inactive: activation [1] -26.3% | Potency [10] | Potency [3]

O=C(Oc1ccc([N+](=O)[O-])cc1)N1CCC(C(O)(c2ccc3c(c2)OCO3)c2ccc3c(c2)OCO3)CC1
inactive: activation [1] 9.18% and -1.67% | Potency [2] | Potency [3] | viability [4] 104% | Potency [11] | Potency [9]

CNc1ccc2oc(C[C@H]3O[C@@]4(CC[C@H]3C)O[C@H](C(C)C(=O)c3ccc[nH]3)[C@H](C)C[C@H]4C)nc2c1C(=O)O (stereo partly specified)
active: Potency [1] 19000 nM | Potency [10] 14100 nM | Potency [3] 11200 nM

Clc1ccc(N2C[C@H]3CC[C@@H](C2)N3)nn1
inactive: activation [1] -0.333% | Potency [3]

CN1C(=O)[C@]23CC4C(C)(C)[C@@]5(C[C@@]41CN2CC[C@@]3(C)O)C(=O)Nc1c5ccc2c1OC=CC(C)(C)O2 (stereo partly specified)
inactive: activation [1] -19.1% | Potency [3]

CCOC(=O)Nc1ccc(NCc2ccc(F)cc2)cc1N
inactive: activation [1] -10.3% and -0.955% | Potency [2] | Potency [5] | Potency [6] | Potency [7] | Potency [8] | Potency [11]

CC(=O)OC[C@]12C[C@H](O)C(C)=C[C@H]1O[C@@H]1[C@H](O)[C@@H](OC(C)=O)[C@@]2(C)[C@]12CO2
active: Potency [1] 83 nM
inactive: Potency [2] | Potency [3]

CC1(N2CCC(n3c([C@@H]4CCCNC4)nc4ccccc43)CC2)CCCCCCC1
active: Potency [5] 16600 nM | Potency [6] 16600 nM | Potency [7] 20900 nM | Potency [11] 20900 nM | Potency [9] 26300 nM
inactive: activation [1] 44.9% and 4.3% | Potency [2] | Potency [3]

CC(=O)OC[C@]12[C@H](OC(C)=O)C(=O)[C@@H]3[C@@H](O)[C@@]14O[C@@]3(C)COC(=O)c1cccnc1[C@@H](C)[C@H](C)C(=O)O[C@@H]([C@H](OC(C)=O)[C@@H]2OC(C)=O)[C@]4(C)O
inactive: activation [1] 21.4% | Potency [2] | Potency [3]

CN(C)[C@@H]1C(=O)C(C(N)=O)=C(O)[C@@]2(O)C(=O)C3=C(O)c4c(O)ccc(Cl)c4[C@@](C)(O)C3C[C@@H]12 (stereo partly specified)
active: Potency [1] 23900 nM
inactive: Potency [12] | Potency [3] | Potency [13]

CCNC(=O)C[C@@H]1N=C(c2ccc(Cl)cc2)c2cc(OC)ccc2-n2c(C)nnc21
inactive: activation [1] -15.8% and 11.6% | Potency [2] | Potency [3]
active: Potency [6] 468 nM

CC(C)(NC(=O)[C@@H](N)Cc1ccc(O)cc1)C(=O)N[C@@H](Cc1cc2ccccc2[nH]1)C(=O)N[C@@H](Cc1ccccc1)C(=O)O (H-Y[Aib][Ala(indol-2-yl)]F-OH)
inactive: activation [1] 7% | activity change, negative = inhibition [2] -1.78% [at 11.2 µM] | activity change, negative = inhibition [3] -10.2% [at 11.2 µM]

C=C1C2(C)CC3C(C)(O)C4=CC(=O)OC(C)(C)C4=CCC3(C)C13C(=O)OC(C)C3(O)C2=O (stereo unspecified)
inactive: activation [1] -0.763% | Potency [2] | Potency [3]

C[C@]12CC[C@@H]3c4ccc(OC(=O)N(CCCl)CCCl)cc4CC[C@H]3[C@@H]1CC[C@@H]2OP(=O)(O)O
inactive: activation [1] -2.49% and -2.33% | Potency [3] | viability [4] 112% | Potency [5] | Potency [6] | Potency [7] | Potency [8] | Potency [11] | Potency [9]

CN1CN(c2ccccc2)C2(CCN(CCCC(=O)c3ccc(F)cc3)CC2)C1=O
inactive: activation [1] 23.7% | Potency [3]
active: Potency [13] 22500 nM

C[C@](O)(COc1ccc(C#N)cc1)C(=O)Nc1ccc(C#N)c(C(F)(F)F)c1
inactive: activation [1] -20% | Potency [5] | Potency [8] | Potency [9]
